Data on 18 molecules can be found in PubChem BioAssay.

Assay [1] in a line: antimalarial activity against Dd2 strain (AID 2302;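 active = growth inhibition above 50% at the single 2 µM test dose, taken to imply half-maximal potency below 2 µM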;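 note: 0% = DMSO untreated growth and 100% = chloroquine plus artemisinin killed control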). The following applies: P. falciparum Dd2 in RBCs, LDH growth readout, 72 h; at 2 µM; active compounds read high.
The nature of assay [2]: HepG2 cytotoxicity, primary screen, cytotoxicity control for P. falciparum antimalarial project, cell-based, ATP luminescence (AID 2303;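 active = inhibition above 50%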;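 note: 0% = DMSO wells and 100% = digitonin-killed cells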). The following applies: HepG2 viability, 24-48 h, at 10 µM, active compounds read high.
Assay [3] concerns the target L-lactate dehydrogenase (Plasmodium falciparum (isolate CDC / Honduras)) (UniProt Q27743). As to the kind of experiment: PfLDH activity inhibition – cell lysate, 3D7 strain, counter-screen for P. falciparum growth inhibition project (AID 2304).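 Note: 0% = vehicle and 100% = reference inhibitor.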 As to conditions: P. falciparum 3D7 crude extract, LDH APAD/NBT absorbance; at 2 µM; active compounds read high. (The purpose of a counterscreen is to sort out artefacts and off-target activity.)

The nature of assay [4]: inhibition of 3D7 malaria parasite growth – strain 3D7 (AID 2306).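 Note: 0% = DMSO wells and 100% = chloroquine plus artemisinin control wells.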 As to conditions: P. falciparum 3D7 erythrocytic growth, LDH absorbance, 72 h; at 2 µM; active compounds read high.
Assay [5] concerns the target Calcium-dependent protein kinase 1 (Plasmodium falciparum (isolate 3D7)) (UniProt P62344). The assay is described as follows: PfCDPK1 kinase inhibitors, biochemical, TCAMS library (AID 1159585; cut-off not given, nearly all actives have IC50 up to about 0.98 µM;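 note: inhibitors leave more ATP so luminescence rises with inhibition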). As to conditions: recombinant PfCDPK1, Kinase-Glo ATP depletion luminescence.
The target of assay [6] is Plasmodium falciparum protein kinase 6 (PK6, PF3D7_1337100) (UniProt Q8IDW1). As to the kind of experiment: PfPK6 kinase inhibitors, biochemical, TCAMS library (AID 1159586). As to conditions: recombinant PfPK6, Kinase-Glo ATP depletion luminescence. A general note: In Kinase-Glo more light means more ATP remaining.
Plasmodium falciparum protein kinase 6 (PK6, PF3D7_1337100), sequence (Q8IDW1 1-305): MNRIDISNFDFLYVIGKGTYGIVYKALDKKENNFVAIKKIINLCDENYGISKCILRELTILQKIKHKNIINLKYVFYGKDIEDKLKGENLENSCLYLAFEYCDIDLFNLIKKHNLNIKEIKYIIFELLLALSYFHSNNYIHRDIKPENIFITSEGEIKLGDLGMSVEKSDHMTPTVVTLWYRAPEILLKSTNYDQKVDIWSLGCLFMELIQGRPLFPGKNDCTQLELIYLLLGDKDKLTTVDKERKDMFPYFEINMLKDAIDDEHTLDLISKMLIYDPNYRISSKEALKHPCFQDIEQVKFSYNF
Assay [7] addresses Protein kinase 7 (PK7), Plasmodium falciparum 3D7 (PF3D7_0213400) (UniProt Q7YTF7). The assay is described as follows: inhibition of Plasmodium PK7 catalytic activity – biochemical, TCAMS antimalarial set, Kinase-Glo luminescence (AID 1159587). The following applies: recombinant PfPK7, Kinase-Glo ATP depletion luminescence.
In assay [8] the target is Calcium-dependent protein kinase 4 (Plasmodium falciparum (isolate 3D7)) (UniProt Q8IBS5). As to the kind of experiment: PfCDPK4 kinase inhibitors, biochemical, TCAMS library (AID 1159588; cut-off not given, nearly all actives have IC50 up to about 0.91 µM). The following applies: recombinant PfCDPK4, Kinase-Glo ATP depletion luminescence.
Calcium-dependent protein kinase 4 (Plasmodium falciparum (isolate 3D7)), sequence (Q8IBS5 whole entry, looked up): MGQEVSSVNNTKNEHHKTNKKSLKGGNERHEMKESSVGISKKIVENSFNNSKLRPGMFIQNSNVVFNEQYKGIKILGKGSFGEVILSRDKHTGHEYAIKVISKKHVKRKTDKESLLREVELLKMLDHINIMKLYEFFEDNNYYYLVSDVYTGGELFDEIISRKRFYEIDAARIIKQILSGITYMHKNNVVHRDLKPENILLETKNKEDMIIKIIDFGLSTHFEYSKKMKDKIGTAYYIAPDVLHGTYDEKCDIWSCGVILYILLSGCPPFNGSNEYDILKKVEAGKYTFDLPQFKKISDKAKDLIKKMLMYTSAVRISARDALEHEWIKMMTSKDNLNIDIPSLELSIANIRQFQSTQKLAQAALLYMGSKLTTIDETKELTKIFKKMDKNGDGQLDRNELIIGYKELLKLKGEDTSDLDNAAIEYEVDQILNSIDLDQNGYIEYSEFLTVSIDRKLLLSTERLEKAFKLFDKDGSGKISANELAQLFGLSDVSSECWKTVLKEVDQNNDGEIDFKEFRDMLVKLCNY

A word on the inhibition: it is the relative decrease from the control value, in per cent.

Molecules are shown by their SMILES. A number with no mark means an inactive call. For part of these data: Potency and affinity values are given separately. The source made the active and inactive calls. Unless noted, the rule behind the calls is not given here.

Calcium-dependent protein kinase 1 (Plasmodium falciparum (isolate 3D7)), sequence (P62344 whole entry, looked up): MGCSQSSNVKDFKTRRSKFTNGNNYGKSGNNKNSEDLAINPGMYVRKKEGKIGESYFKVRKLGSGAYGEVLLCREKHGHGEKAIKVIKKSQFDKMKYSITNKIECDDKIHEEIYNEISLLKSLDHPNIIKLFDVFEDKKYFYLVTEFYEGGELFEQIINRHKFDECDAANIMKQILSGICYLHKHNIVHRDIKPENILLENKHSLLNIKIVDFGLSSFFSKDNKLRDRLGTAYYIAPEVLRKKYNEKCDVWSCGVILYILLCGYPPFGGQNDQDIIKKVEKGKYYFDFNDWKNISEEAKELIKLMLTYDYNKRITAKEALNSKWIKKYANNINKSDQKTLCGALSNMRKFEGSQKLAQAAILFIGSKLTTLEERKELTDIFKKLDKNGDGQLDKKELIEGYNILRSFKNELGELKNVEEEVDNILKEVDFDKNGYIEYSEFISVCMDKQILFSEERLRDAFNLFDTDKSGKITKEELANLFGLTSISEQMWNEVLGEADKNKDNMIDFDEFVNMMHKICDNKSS
Protein kinase 7 (PK7), Plasmodium falciparum 3D7 (PF3D7_0213400), sequence (Q7YTF7 1-343): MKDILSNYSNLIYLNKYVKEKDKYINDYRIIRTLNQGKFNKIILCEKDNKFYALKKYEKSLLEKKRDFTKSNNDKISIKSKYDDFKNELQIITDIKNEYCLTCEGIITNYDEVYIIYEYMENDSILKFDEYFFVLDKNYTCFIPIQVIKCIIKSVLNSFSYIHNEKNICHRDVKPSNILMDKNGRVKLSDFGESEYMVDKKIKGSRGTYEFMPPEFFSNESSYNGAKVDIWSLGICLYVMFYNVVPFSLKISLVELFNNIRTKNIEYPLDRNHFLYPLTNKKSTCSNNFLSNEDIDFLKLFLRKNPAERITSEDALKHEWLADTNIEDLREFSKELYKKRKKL
L-lactate dehydrogenase (Plasmodium falciparum (isolate CDC / Honduras)), sequence (Q27743 whole entry, looked up): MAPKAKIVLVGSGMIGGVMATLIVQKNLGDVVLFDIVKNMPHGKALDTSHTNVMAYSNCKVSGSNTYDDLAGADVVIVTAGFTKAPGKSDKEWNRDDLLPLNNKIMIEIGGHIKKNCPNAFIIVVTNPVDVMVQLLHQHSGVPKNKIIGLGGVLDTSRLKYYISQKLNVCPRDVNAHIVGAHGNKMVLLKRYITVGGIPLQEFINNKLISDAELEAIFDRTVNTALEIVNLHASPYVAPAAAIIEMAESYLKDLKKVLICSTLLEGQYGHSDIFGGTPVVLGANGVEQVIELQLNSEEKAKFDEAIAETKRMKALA

As for `O=[N+]([O-])c1cccc(CNCC2CCN(Cc3ccc(O)cc3)CC2)c1`, the growth inhibition in assay [1] was 5%; in assay [4], 98% (active). Moreover, the inhibition is 8% in assay [2] and 1% in assay [3]. Moreover, the outcome in assay [5], in assay [6], in assay [7] and in assay [8] was inactive.

Take `Oc1ccc(CCNc2nc(NCc3ccccc3-c3ccc(C(F)(F)F)cc3)nc(N3CCCNCC3)n2)cc1`: the growth inhibition in assay [1] is 2%; in assay [4] it was 95% (active). The inhibition in assay [2] is 12%; in assay [3], 0%. Moreover, the outcome in assay [5], in assay [6], in assay [7] and in assay [8] was inactive.

For the molecule `COc1ccc2nccc(N3CCC(CCNCc4ccc5c(n4)NC(=O)CS5)CC3)c2c1`, the growth inhibition in assay [1] was 86% (active); in assay [4], 101% (active). The figures for the inhibition in assay [2] and in assay [3] were 55% (active) and -1%, respectively. Besides, the outcome in assay [5], in assay [6], in assay [7] and in assay [8] was inactive.

Turning to `Cc1[nH]c(C)c(-c2ccc(OCCn3cnc(Cl)c3Cl)cc2)c(=O)c1Br`, the growth inhibition in assay [1] is 35%; in assay [4], 95% (active). The inhibition in assay [2] and in assay [3] was 2% throughout. Also, the result in assay [5], in assay [6], in assay [7] and in assay [8] was inactive.

Regarding `N#Cc1ccc(CN2CCC(Oc3ccc(NC(=O)c4cccs4)cc3)C2)cc1` (centres undefined), the growth inhibition in assay [1] is 65% (active); in assay [4] it was 82% (active). Besides, the inhibition is 5% in assay [2] and 1% in assay [3]. Moreover, the outcome in assay [5], in assay [6], in assay [7] and in assay [8] was inactive.

For `Cc1cc(NN=Cc2ccc(F)cc2)c2ccc(F)cc2n1`, the growth inhibition in assay [1] is 30%; in assay [4] it was 99% (active). Also, the inhibition in assay [2] is -7%; in assay [3] it was 0%. Further, the outcome in assay [5], in assay [6], in assay [7] and in assay [8] was inactive.

As to `CN1CCN(CCCN(Cc2cccc(-c3cccc(CNC4CCCC4)c3)c2)C(=O)CCC2CCCC2)CC1`, the growth inhibition is 96% (active) in assay [1] and 100% (active) in assay [4]. Besides, the inhibition is 35% in assay [2] and -3% in assay [3]. Moreover, the result in assay [5], in assay [6], in assay [7] and in assay [8] was inactive.

As to `O=C(c1cccc(-c2ccc(-c3nc4ccc(F)cc4[nH]3)s2)c1)N1CCCCC1CN1CCC(O)C1` (centres undefined), the growth inhibition in assay [1] was 85% (active); in assay [4], 101% (active). Besides, the results for the inhibition in assay [2] and in assay [3] were 23% and 2%, respectively. Also, the result in assay [5], in assay [6], in assay [7] and in assay [8] was inactive.

`CCCCNCc1ccc(-c2nc(CN(CCCn3ccnc3)C(=O)Nc3ccc(CC)cc3)cs2)cc1`: the growth inhibition is 56% (active) in assay [1] and 101% (active) in assay [4]. Besides, the inhibition was 21% in assay [2] and 6% in assay [3]. Further, the result in assay [5], in assay [6], in assay [7] and in assay [8] was inactive.

In the case of `CCOC(=O)C1=C(C)N=c2sc(=Cc3cc(Cl)ccc3O)c(=O)n2C1c1ccc2c(c1)OCO2` (centres undefined), the results for the growth inhibition in assay [1] and in assay [4] were 91% (active) and 96% (active), respectively. Moreover, the inhibition is -2% in assay [2] and -1% in assay [3]. Also, the result in assay [5], in assay [6], in assay [7] and in assay [8] was inactive.

As to `COc1ccccc1/C=C/C(=O)NC1CCC(CCN2CCc3ccc(-c4cc(C)no4)cc3CC2)CC1` (centres undefined), the growth inhibition was 11% in assay [1] and 95% (active) in assay [4]. For the same molecule, the inhibition in assay [2] is 47%; in assay [3] it was 0%. Further, the result in assay [5], in assay [6], in assay [7] and in assay [8] was inactive.

Consider `C=CCOc1ccc(C2C(C(=O)OC)=C(C)NC3=C2C(=O)c2ccccc23)cc1OC` (centres undefined), for which the growth inhibition in assay [1] was 65% (active); in assay [4] it was 82% (active). Besides, the inhibition in assay [2] is -4%; in assay [3] it was -8%. Besides, the outcome in assay [5], in assay [6], in assay [7] and in assay [8] was inactive.

Regarding `O=c1cc(NCCC(CNCc2ccoc2)NCc2cc(Br)cc(Br)c2)[nH]c2ccccc12` (centres undefined), the results for the growth inhibition in assay [1] and in assay [4] were 28% and 92% (active), respectively. Besides, the inhibition in assay [2] was -6%; in assay [3], -1%. Moreover, the outcome in assay [5], in assay [6], in assay [7] and in assay [8] was inactive.

In the case of `Cc1ccccc1OCC(O)CN1CCC(C2CCN(CC(O)COc3ccccc3C)CC2)CC1` (centres undefined), the growth inhibition in assay [1] is 51% (active); in assay [4], 100% (active). The inhibition in assay [2] is 12%; in assay [3] it was -4%. Moreover, the result in assay [5], in assay [6], in assay [7] and in assay [8] was inactive.

As for `CCC(C)NCc1c(O)ccc2c(CNC(C)CC)c(O)ccc12` (centres undefined), the values for the growth inhibition in assay [1] and in assay [4] were 31% and 100% (active), respectively. In addition, the results for the inhibition in assay [2] and in assay [3] were 14% and 2%, respectively. Further, the outcome in assay [5], in assay [6], in assay [7] and in assay [8] was inactive.

With `CN1CCN(Cc2ccc(-c3ccc4c(Nc5ccc(F)cc5Cl)ccnc4c3)o2)CC1`, the growth inhibition in assay [1] and in assay [4] was 100% (active) each time. Further, the inhibition was 8% in assay [2] and -3% in assay [3]. For the same molecule, the outcome in assay [5], in assay [6], in assay [7] and in assay [8] was inactive.

Turning to `O=C(NCCCCCN1CCC(c2c[nH]c3ccccc23)CC1)c1ccc(-c2ccccc2)nc1`, the values for the growth inhibition in assay [1] and in assay [4] were 13% and 87% (active), respectively. Moreover, the inhibition in assay [2] was 43%; in assay [3], 1%. In addition, the result in assay [5], in assay [6], in assay [7] and in assay [8] was inactive.

As for `CCCCCCCN(CCCCCCC)CCCC(=O)Nc1ccnc2ccc(OC)cc12`, the growth inhibition in assay [1] was 98% (active); in assay [4], 100% (active). Moreover, the inhibition in assay [2] is 43%; in assay [3] it was -5%. The outcome in assay [5], in assay [6], in assay [7] and in assay [8] was inactive.
